Each structure is given as a SMILES string. Out of some 5,500 compounds screened, about 2,000 (36%) were called active. About 18% were inconclusive and are not listed. Some of the results follow. Unmarked numbers belong to inactive results. No stated cut-off is given here; in the data, active means normalized growth mostly below about 0.91 (no sharp cut-off); inconclusive means no clear call, values can overlap the other calls; inactive means mostly above about 0.92.

This test can be described thus: chemical genetic growth profiling, strain panel (AID 1159580).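 Further: tested at 20 µM; growth read once vehicle control cultures reached saturation at 30 °C; 1 = growth at the plate median or of vehicle wells; lower values mean less growth of the strain.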 The note with it: growth OD.
Setting [1] is: S. cerevisiae deletion strains, locus YHR030C, strain SLT2, active compounds read low.

Regarding `CC12CCC(C1)C(C)(C)C2NC(=O)c1cccs1` (configuration not stated), the normalized growth runs as follows: (S. cerevisiae deletion strains, locus YAL013W, strain DEP1, active compounds read low) 0.976; (S. cerevisiae deletion strains, locus YBR229C, strain ROT2, active compounds read low) 1.01; (S. cerevisiae deletion strains, locus YDL101C, strain DUN1, active compounds read low) 0.995; (S. cerevisiae deletion strains, locus YDL134C, strain PPH21, active compounds read low) 0.991; (S. cerevisiae deletion strains, locus YDR150W, strain NUM1, active compounds read low) 0.907; (S. cerevisiae deletion strains, locus YEL061C, strain CIN8, active compounds read low) 1.02. Moreover, the normalized growth is 0.98 (S. cerevisiae deletion strains, locus YGR078C, strain PAC10, active compounds read low); 0.848 under setting [1]; 0.983 (S. cerevisiae deletion strains, locus YHR087W, strain rtc3, active compounds read low); 0.992 (S. cerevisiae deletion strains, locus YJL187C, strain SWE1, active compounds read low); 0.956 (S. cerevisiae deletion strains, locus YJR043C, strain POL32, active compounds read low); 0.97 (S. cerevisiae deletion strains, locus YJR075W, strain HOC1, active compounds read low). The normalized growth is 1.03 (S. cerevisiae deletion strains, locus YLR039C, strain RIC1, active compounds read low); 0.994 (S. cerevisiae deletion strains, locus YLR058C, strain SHM2 (second series), active compounds read low); 0.944 (S. cerevisiae deletion strains, locus YLR085C, strain ARP6, active compounds read low); 1.03 (S. cerevisiae deletion strains, locus YLR262C, strain YPT6, active compounds read low); 0.976 (S. cerevisiae deletion strains, locus YML094W, strain GIM5, active compounds read low); 0.988 (S. cerevisiae deletion strains, locus YMR219W, strain ESC1, active compounds read low). Also, the normalized growth is, setting by setting: (S. cerevisiae deletion strains, locus YMR263W, strain SAP30, active compounds read low) 0.942; (S. cerevisiae deletion strains, locus YMR307W, strain GAS1, active compounds read low) 0.834; (S. cerevisiae deletion strains, locus YNL153C, strain GIM3, active compounds read low) 1; (S. cerevisiae deletion strains, locus YNL298W, strain CLA4 (second series), active compounds read low) 0.983; (S. cerevisiae deletion strains, locus YNL322C, strain KRE1, active compounds read low) 0.987; (S. cerevisiae deletion strains, locus YNR030W, strain Alg12, active compounds read low) 0.995. The normalized growth is 0.924 (S. cerevisiae deletion strains, locus YOL006C, strain TOP1, active compounds read low); 0.968 (S. cerevisiae deletion strains, locus YPL055C, strain LGE1, active compounds read low); 0.976 (S. cerevisiae deletion strains, locus YPL241C, strain CIN2, active compounds read low); 0.858 (S. cerevisiae deletion strains, locus YPR135W, strain CTF4, active compounds read low); 0.954 (S. cerevisiae strains, strain wild type, active compounds read low).

Consider `C[N+](C)(CCOc1ccccc1)Cc1ccccc1`, for which the normalized growth by setting is: under setting [1], 0.888; (S. cerevisiae deletion strains, locus YHR079C, strain IRE1, active compounds read low) 0.844 (active); (S. cerevisiae deletion strains, locus YJL095W, strain BCK1, active compounds read low) 0.869 (active); (S. cerevisiae deletion strains, locus YJR066W, strain TOR1, active compounds read low) 0.799 (active); (S. cerevisiae deletion strains, locus YLR113W, strain HOG1, active compounds read low) 0.805 (active); (S. cerevisiae deletion strains, locus YNL183C, strain NPR1, active compounds read low) 0.788 (active). Also, the normalized growth is, setting by setting: (S. cerevisiae deletion strains, locus YOR231W, strain MKK1, active compounds read low) 0.887; (S. cerevisiae deletion strains, locus YPL256C, strain CLN2, active compounds read low) 0.812 (active).

The values are drawn from PubChem BioAssay AID1159580 (chemical genetic matrix, 2015).
